High-throughput results as filed in PubChem.
Hits are enriched below; roughly 2.4% of the tested compounds scored in any of these assays.
D2 ag-1 = Beta-Arrestin HTS for Positive Allosteric Modulators of the Human D2 Dopamine Receptor: Agonists; DiscoveRx PathHunter D2 beta-arrestin, luminescence, 90 min; 100% = 57 uM dopamine signal; activation, % (no concentration beside the values); 360,000 compounds, 0.084% hits; AID 624465, 2012; in the data active = activation above about 40%
Target sequence (P14416 whole entry, looked up): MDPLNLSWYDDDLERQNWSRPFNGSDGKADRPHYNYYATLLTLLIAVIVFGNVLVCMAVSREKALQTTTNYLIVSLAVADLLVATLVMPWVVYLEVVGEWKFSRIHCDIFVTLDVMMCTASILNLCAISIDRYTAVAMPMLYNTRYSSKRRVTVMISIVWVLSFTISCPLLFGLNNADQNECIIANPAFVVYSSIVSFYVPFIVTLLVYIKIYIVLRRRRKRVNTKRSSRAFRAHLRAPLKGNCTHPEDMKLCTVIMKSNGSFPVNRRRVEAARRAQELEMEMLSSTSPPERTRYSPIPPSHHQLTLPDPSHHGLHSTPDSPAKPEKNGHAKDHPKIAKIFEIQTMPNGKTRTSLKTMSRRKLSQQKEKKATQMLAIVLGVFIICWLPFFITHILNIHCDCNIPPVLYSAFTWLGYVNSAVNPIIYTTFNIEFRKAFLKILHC
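Agonist mode: compounds alone added to overnight-plated D2 PathHunter cells for 90 min at 37 C, with 57 uM final dopamine (EC100) defining full response. Beta-arrestin recruitment detected by chemiluminescent reagent, read after 1 h at ambient temperature.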
D2 ag-2 = HTS Assay for Allosteric Agonists of the Human D2 Dopamine Receptor: Primary Screen for Agonists. activation, % at 2 µM. D(2) dopamine receptor (Homo sapiens), P14416. 340,000 compounds, 0.53% hits. HEK293 T-REx D2 cells, calcium flux agonist mode;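 active = activation over 3 SD above normal in the single-dose calcium agonist read, cut at about 30% in these data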; note: 0% is about no effect
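Calcium-flux readout, 1 cycle/sec over 180 s following compound pin transfer, in inducible HEK293 Trex D2 cells (force-coupled); dopamine controls included. Positive calcium responses during this window marked compounds as potential agonists.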
D2 PAM-1 = HTS Assay for Positive Allosteric Modulators of the Human D2 Dopamine Receptor: Primary Screen for Potentiators; HEK293 T-REx D2, calcium flux, EC20 dopamine potentiation; D(2) dopamine receptor (Homo sapiens), P14416; 340,000 compounds, 0.34% hits; potentiation, % at 10 µM;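 active = potentiation over 3 SD above the plate norm, cut at about 30% in these data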; note: 0% is about no effect
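Potentiation of an EC20 dopamine calcium response measured kinetically over 180 s, after a preceding 180 s compound-only read flagging agonists. Cells: inducible Hek293 Trex D2 line, 4000/well, cultured overnight at 30 C before dye loading.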
D2 antagonist = HTS Assay for Allosteric Antagonists of the Human D2 Dopamine Receptor: Primary Screen for Antagonists | 340,000 compounds, 2% hits | D(2) dopamine receptor (Homo sapiens), P14416 | HEK293 TREx D2 cells, calcium flux, dopamine EC80 | AID 485344, 2010 | inhibition, % at 10 µM; in the data active = inhibition above about 30%; inactive = below that, where a call was filed; note: 0% is about no effect
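Inhibition of EC80 dopamine-driven calcium flux, recorded kinetically, defines activity here; cells are a tetracycline-induced HEK293 T-REx line expressing force-coupled D2.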
D2 PAM-2 = Beta-Arrestin HTS for Positive Allosteric Modulators of the Human D2 Dopamine Receptor: Potentiators. DiscoveRx D2 beta-arrestin cells, luminescence, 90 min; 100% = 57 uM dopamine signal. potentiation, % (no concentration beside the values). D(2) dopamine receptor (Homo sapiens), P14416. AID 624464, 2012. 360,000 compounds, 0.23% hits; in the data active = potentiation above about 50%
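PathHunter D2 cells, attached overnight at 37 deg C, received compound in DMSO plus dopamine at EC20 (50 nM final) for 90 min at 37 deg C. Beta-arrestin recruitment was read as luminescence after 1 h with detection reagent at ambient temperature.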
Starred values were filed as active, the others as inactive; ! = not confirmed by another sample.

What do the screens show for `COCCCn1c(N)c(-c2nc3ccccc3n2C)c2nc3ccccc3nc21`?
D2 ag-1: 0; D2 ag-2: 39*; D2 PAM-1: -10; D2 antagonist: 14; D2 PAM-2: -4

Results for COc1cccc(C2/C(=C(\O)c3ccc4c(c3)OCCO4)C(=O)C(=O)N2Cc2cccnc2)c1 (stereo unspecified) ?
D2 ag-1: -3; D2 ag-2: 0; D2 PAM-1: -10; D2 antagonist: 31*; D2 PAM-2: -5

Results for COc1ccc(S(=O)(=O)N2CCCCCC2)cc1NC(=O)Cc1ccccc1 ?
D2 ag-1: -5; D2 ag-2: 1; D2 PAM-1: 3; D2 antagonist: -1; D2 PAM-2: -3

Results for CCOC(=O)c1c(NC(C)=O)c2c3c(sc2n1Cc1nc(-c2cccc(C)c2)oc1C)CCCC3 ?
D2 ag-2: 0; D2 PAM-1: 2

Results for Cc1cc(O)c(C(c2cccc(Cl)c2)N2CCN(c3ccccc3)CC2)c(=O)n1Cc1ccco1 (stereo unspecified) ?
D2 ag-2: 23; D2 PAM-1: -10

What do the screens show for `Cc1ccc([N+](=O)[O-])c(Oc2ncnc3c2oc2ccccc23)c1`?
D2 ag-2: 0; D2 PAM-1: 10

What do the screens show for `O=C(Cc1noc2ccccc12)NNC(=S)Nc1ccc(Cl)cc1`?
D2 ag-1: -9; D2 ag-2: 0; D2 PAM-1: 18; D2 antagonist: 48*; D2 PAM-2: -12

What do the screens show for `Cc1cc(C)nc(NS(=O)(=O)c2ccc(NS(=O)(=O)c3ccc(F)c(F)c3)cc2)n1`?
D2 ag-1: -4; D2 PAM-2: -10

What do the screens show for `N#Cc1cccc(NC(=O)c2cc3c(s2)-c2ccc(Cl)cc2SC3)c1`?
D2 ag-2: 0

How did COc1ccccc1OCCNC(=O)C1CCN(C(C)=O)CC1 do in these assays?
D2 ag-1: 0; D2 ag-2: 2; D2 PAM-1: 31*; D2 antagonist: 5; D2 PAM-2: -6

Results for COC(=O)CCC(=O)N1CCCC(C(=O)c2cc(F)ccc2F)C1 (stereo unspecified) ?
D2 ag-1: 5; D2 ag-2: 0; D2 PAM-1: -2; D2 antagonist: 14; D2 PAM-2: 2

Results for Cc1ncc(CN2CCC(CO)(CCc3ccccc3)CC2)s1 ?
D2 ag-1: -3; D2 ag-2: 1; D2 PAM-1: -38; D2 antagonist: 81*; D2 PAM-2: -23

How did CCOC(=O)N1CCN(C(=O)Nc2ccccc2)CC1 do in these assays?
D2 ag-1: -2; D2 ag-2: 0; D2 PAM-1: -2; D2 antagonist: 31*; D2 PAM-2: -3

How did O=C(O)c1nc(-c2ccccc2)n(-c2cccc(C(F)(F)F)c2)n1 do in these assays?
D2 ag-1: -2; D2 ag-2: -1; D2 PAM-1: 44*; D2 antagonist: -15; D2 PAM-2: -5

What do the screens show for `CC(C)Sc1nnc(-c2ccc(S(=O)(=O)N3CCOCC3)cc2)n1C`?
D2 ag-1: -4; D2 ag-2: 0; D2 PAM-1: -2; D2 antagonist: 35*; D2 PAM-2: 2

What do the screens show for `CCN(CC)CCn1c(NCc2cccc(OC)c2)nc2ccccc21`?
D2 ag-1: -6; D2 ag-2: 0; D2 PAM-1: -19; D2 antagonist: 44*; D2 PAM-2: -39

How did Cc1cccc2cc(CN(Cc3ccc(F)cc3)Cc3nnnn3C3CCCC3)c(=O)[nH]c12 do in these assays?
D2 ag-1: 0; D2 ag-2: -1; D2 PAM-1: -2; D2 antagonist: -2; D2 PAM-2: -16

What do the screens show for `COc1ccc(-c2noc(-c3nnn(-c4cc(C)ccc4C)c3N)n2)cc1`?
D2 ag-2: 1; D2 PAM-1: -26

How did CCCCNS(=O)(=O)c1ccc(C)c(-c2nnc3c4ccccc4c(C)nn23)c1 do in these assays?
D2 ag-2: -1; D2 PAM-1: 6

What do the screens show for `Cc1oc(-c2ccccc2F)nc1CSCC(=O)NCc1ccc2c(c1)OCO2`?
D2 ag-1: -4; D2 ag-2: -3; D2 PAM-1: 33*; D2 antagonist: -4; D2 PAM-2: 8

What do the screens show for `O=C(Cc1c(F)cccc1Cl)Nc1cccc(S(=O)(=O)NC2=NCCCCC2)c1`?
D2 ag-1: -1; D2 ag-2: 0; D2 PAM-1: 4; D2 antagonist: 31*; D2 PAM-2: -25

How did O=[N+]([O-])c1ccc(Sc2nnnn2-c2ccccc2)c(Cl)c1 do in these assays?
D2 ag-1: 13; D2 ag-2: -1; D2 PAM-1: -6; D2 antagonist: 36*; D2 PAM-2: 30

What do the screens show for `COc1cc(C(=O)Nc2ccccc2N2CCCCC2)cc(OC)c1OC`?
D2 ag-1: -2; D2 ag-2: -1; D2 PAM-1: -9; D2 antagonist: 0; D2 PAM-2: -2

How did COc1ccc(CNC(=O)C(=O)Nc2c3c(nn2-c2ccccc2)CSC3)cc1 do in these assays?
D2 ag-2: 0; D2 PAM-1: 18

Results for CCn1c(SCC(=O)Nc2cc(C)on2)nc2sc(C)c(C)c2c1=O ?
D2 ag-2: 1; D2 PAM-1: -2; D2 antagonist: 36*

What do the screens show for `COc1ccc([C@H]2CC(=O)C=C(c3ccc(C)c4ccccc34)C2)cc1`?
D2 ag-1: -3; D2 ag-2: -1; D2 PAM-1: 12; D2 antagonist: -5; D2 PAM-2: -7

What do the screens show for `C=CCc1ccc(OCC(O)CN2CCc3ccccc3C2)c(OC)c1` (stereo unspecified)?
D2 ag-1: -3; D2 ag-2: 0; D2 PAM-1: -13; D2 antagonist: 47*; D2 PAM-2: -28

How did CC(=O)Nc1ccc(C2=NNC(=Nc3ccc(S(=O)(=O)N4CCOCC4)cc3)SC2)cc1 do in these assays?
D2 ag-1: 7; D2 ag-2: -1; D2 PAM-1: -6; D2 antagonist: 43*; D2 PAM-2: -6

How did COc1ccc(C(=O)Nc2nnc(S(=O)(=O)N(C)c3ccc(C)cc3)s2)cc1 do in these assays?
D2 ag-2: 3; D2 PAM-1: -8

How did CCS(=O)(=O)N1Cc2ccccc2CC1C(=O)Nc1ccc(OC)c(OC)c1 (stereo unspecified) do in these assays?
D2 ag-1: -2; D2 ag-2: 0; D2 PAM-1: -2; D2 antagonist: 4; D2 PAM-2: 0

Results for COc1ccc(Nc2nc(C(=O)N3CCc4ccccc4C3)cs2)cc1 ?
D2 ag-1: -5; D2 ag-2: 0; D2 PAM-1: 25; D2 antagonist: 81*; D2 PAM-2: -6

What do the screens show for `CCCCCCSc1nnc2c(n1)OC(C)Nc1ccc(Br)cc1-2` (stereo unspecified)?
D2 ag-2: -1; D2 PAM-1: 13
